3T3 cytotox: Cytotoxic Profiling in NIH 3T3 Cell Line of Diverse Libraries Using Quantitative High-Throughput Screening; NIH 3T3 viability, CellTiter-Glo ATP luminescence, 48-72 h; Potency, µM (highest dose often 96.7 µM), for the others: top-dose activity change, negative = cytotoxicity, usual class: inhibitors; actives 4.3% (n = 94,000); also: nearly all actives have a fitted effect of over 55% in size
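First NIH 3T3 cells are plated at 400 cells/well; next compound is pinned in; then plates incubate 48 or 72 hr at 37 °C; finally CellTiter-Glo is added and luminescence read after 10 min.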
GPT2 inh: Primary qHTS assay for inhibitors of Glutamate pyruvate transaminase 2 (GPT2); AID 1671188, 2021; actives 0.25% (n = 100,000); Potency, µM (doses to about 57.7 µM), for inactives: at the highest dose activity change, negative = inhibition, most hits filed as inhibitors; Recombinant GPT2, coupled pyruvate oxidase/HRP Amplex Red fluorescence; Alanine aminotransferase 2 (Homo sapiens), Q8TD30; also: nearly all actives have a fitted effect of over 60% in size
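GPT2 10ng/uL, a-KG 250uM, L-Ala 2mM, HEPES pH7.5 + 0.0001% Tween; 30 min RT. Then Amplex mix (PO/HRP/ThPP), 30 min RT dark, fluorescence. AOA 50uM used as positive control.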
hNpr1 antagonist: Natriuretic polypeptide receptor (hNpr1) antagonism - Primary qHTS; Atrial natriuretic peptide receptor 1 (Homo sapiens), P16066; HEK293 hNpr1 GloSensor cGMP, ANP-stimulated luminescence; Potency, µM (series often up to 46.3 µM), for inactives: at the top dose activity change, negative = inhibition, usual class: inhibitors; actives 1.6% (n = 76,000); AID 1347048, 2019; calls by dose curve; also: nearly all actives have a fitted effect of over 60% in size
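HEK293 cells stably expressing human Npr1 and cGMP GloSensor pGS-40F, loaded 2 h with 2% GloSensor reagent, given compound 30 min at room temperature. Luminescence read before and 20 min after 0.1 nM hNppA.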
FLuc inh: Firefly luciferase inhibition profiling of diverse chemical library using quantitative high-throughput screening. Luciferin 4-monooxygenase (Photinus pyralis), P08659. purified P. pyralis luciferase, luminescence, biochemical. Potency, µM (series often up to 115 µM), actives largely listed as inhibitors. actives 2.5% (n = 76,000); also: nearly all actives have a fitted effect of over 65% in size
Target sequence (P08659 whole entry, looked up): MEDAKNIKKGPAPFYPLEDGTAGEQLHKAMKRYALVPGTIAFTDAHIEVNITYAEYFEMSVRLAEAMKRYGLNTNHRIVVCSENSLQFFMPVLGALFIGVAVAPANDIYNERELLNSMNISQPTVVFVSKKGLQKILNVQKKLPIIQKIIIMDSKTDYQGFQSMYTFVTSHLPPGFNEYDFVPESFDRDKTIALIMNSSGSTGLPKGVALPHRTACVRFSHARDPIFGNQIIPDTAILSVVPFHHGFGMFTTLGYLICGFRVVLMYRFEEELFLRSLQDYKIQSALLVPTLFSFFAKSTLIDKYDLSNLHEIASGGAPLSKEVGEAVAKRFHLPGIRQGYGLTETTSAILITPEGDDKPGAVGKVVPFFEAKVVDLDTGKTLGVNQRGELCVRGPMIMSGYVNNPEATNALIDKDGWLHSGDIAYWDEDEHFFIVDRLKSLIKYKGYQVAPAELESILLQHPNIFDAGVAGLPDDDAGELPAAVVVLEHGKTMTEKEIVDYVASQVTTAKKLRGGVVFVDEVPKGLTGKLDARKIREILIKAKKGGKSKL
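Purified P. pyralis luciferase (10nM final) in 50mM Tris acetate pH 7.5, 10mM Mg acetate, 0.01% Tween-20, 0.05% BSA with 10uM D-luciferin and 10uM ATP. Compounds titrated qHTS. Luminescence imaged on CCD.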
HEK293 tox: Cytotoxic Profiling in HEK 293 Cell Line of Diverse Libraries Using Quantitative High-Throughput Screening | HEK 293 viability, ATP luminescence (CellTiter-Glo), 48-72 h | Potency, µM (top dose mostly 115 µM), for the others: at the top dose activity change, negative = cytotoxicity, actives largely listed as inhibitors | actives 6.6% (n = 94,000); also: nearly all actives have a fitted effect of over 60% in size
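Luminescence from cellular ATP, measured with CellTiter-Glo, indicates HEK 293 viability. Cells plated at 250 cells/well are treated with compound for 48 or 72 hr at 37 degree Celsius before reagent addition.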
* = called active by the depositor; i = inactive; ? = inconclusive; nt = no result given; [ ] = another dose, or the depositor's remark. Hits are enriched below; roughly 10% of the tested compounds scored in any of these assays. Unless noted, calls follow the shape of the dose curve; as a rule, active = well fitted curve in the direction sought with a large enough effect; inconclusive = small, poorly fitted or top-dose-only effect, or another doubt; inactive = no such curve, though single readings can be large; an effect the other way counts as inactive or inconclusive. % is scaled to controls: 0 for no effect and ±100 for the full control effect; potency is read from the fitted curve at half-maximal effect.

SMILES | 3T3 cytotox | GPT2 inh | hNpr1 antagonist | FLuc inh | HEK293 tox
COC(=O)c1ccc(CNC(C)c2cnc(-c3ccncc3)nc2C)cc1 (stereo not drawn) | -29% | 2% | 4% | i | 2%
COc1ccc(-c2onc(C)c2C(=O)NC2CCCc3ccccc32)cc1 (stereo not drawn) | ? | i | -5% | 28µM* | ?
COc1ccc(Nc2cnc3ccc(N(C)Cc4cccnc4)nn23)cc1OC | ? | -13%[88.5 µM] | ? | i | ?
COc1cccc(-c2cc3c(=O)n(CCNC(=O)c4cc(Cl)ccc4F)ccn3n2)c1 | -20% | -24% | ? | i | ?
COCc1ccc(CN[C@H]2C[C@@H](Cc3cc(CN4CCCCC4)on3)C2(C)C)o1 | ? | 4%[88.5 µM] | -19%[70.6 µM] | i | ?
CC(C)c1cc(C(=O)NCc2nnnn2-c2ccccc2)nc2ncnn12 | -9% | i | 1% | i | ?
Cc1ccc(C(=O)N2CCCC(n3cc(-c4nc(C5CC5)no4)nn3)C2)s1 (stereo not drawn) | -27% | i | -8% | i | ?
Cc1cccc(-c2nc3ccc(C(=O)NCc4ccccn4)cc3o2)n1 | -28%[138 µM] | -8%[88.5 µM] | nt | nt | ?
Cc1c(CC(=O)NC(C)C)c2c(n1Cc1ccccc1F)CCCC2=O | -4% | i | -7% | 45µM* | ?
O=C(COc1ccccc1)N1CC(CNc2cccnc2)C2(C1)CN(c1ccccc1)C2 (stereo not drawn) | ? | i | -12%[70.6 µM] | i | 71µM*
CC(C)N1CCC(N2CCN(Cc3cn(C(C)C)c4ccccc34)CC2CCO)CC1 (stereo not drawn) | ? | i | 3% | i | ?
O=C(Nc1cccc(-c2ccc(N3CCOCC3)nn2)c1)Nc1cc(Cl)ccc1Cl | -17% | i | -19% | 1µM* | -15%
Cc1cc(Cn2cc3c4c(cccc42)[C@H](CC(C)C)N[C@H](C(=O)NC2CCCC2)C3)no1 | 32µM* | 3%[88.5 µM] | -1%[70.6 µM] | i | 40µM*
COC1CCN(C(=O)c2ccnc(-c3nnc4ccc(N(C)C)nn34)c2)CC1 | 45µM* | 1%[88.5 µM] | 6%[70.6 µM] | i | -6%[172 µM]
Cc1ccc(CNC(=O)N2CCC3(CC2)CC(C(=O)N2CCOCC2)N(C)C3)cc1 (stereo not drawn) | -22% | -25% | -7% | i | -5%
COC[C@H]1NC(=O)CC[C@H]1C(=O)Nc1cccc(OC)c1 | -4% | 0% | 2% | i | i
CCOc1cccc(NC(=O)c2cc(-c3ccc(C(F)(F)F)cc3)nc3c2cnn3C)c1 | ? | nt | nt | nt | -23%
COc1ccc(-c2cc3c(=O)n(CCNC(=O)c4ccc(OC)c(OC)c4)ccn3n2)cc1 | -9% | i | -23% | ? | ?
CC(C)CCN1CC[C@@H]2OCC(=O)N(Cc3c[nH]c4ccccc34)[C@H]2CC1 | ? | 1%[88.5 µM] | -16%[70.6 µM] | i | 100µM*
CCN1CCCC2(Cc3ccccc3CN([S+](=O)([O-])c3ccccc3)C2)C1 (stereo not drawn) | 0% | i | nt | nt | -17%
Cc1ccc(-c2ccccc2CN2CCN([S+](=O)([O-])c3ccccc3)CC2)cc1Cl | ? | -13% | nt | nt | ?
O=C(Cc1cccs1)N1CCCN(CCc2ccccc2)c2ccccc21 | 32µM* | i | -24% | i | ?
Cc1nc2c(c(-c3ccc(Cl)cc3)n1)CCN(C(=O)Nc1ccc(Cl)cc1)CC2 | ? | i | -24% | ? | ?
CN1CCC(C(=O)N2Cc3ccccc3CC3(CCCCN3CC3CCNCC3)C2)CC1 (stereo not drawn) | -11% | i | nt | nt | -11%
Cn1ncc2c(C(=O)Nc3ccccc3F)cc(-c3ccc(C(F)(F)F)cc3)nc21 | 35µM* | nt | nt | nt | ?
SMILES | 3T3 cytotox | GPT2 inh | hNpr1 antagonist | FLuc inh | HEK293 tox
CN1CCN(C(CN)C2CCCCC2)CC1 (stereo not drawn) | 45µM* | -6%[88.5 µM] | nt | nt | ?
O=C(NC1CCCCC1)c1cn2cc(-c3ccccc3)sc2n1 | ? | -11%[88.5 µM] | nt | nt | 63µM*
COc1ccc(CC(=O)NC2CCCN(Cc3ccc(-c4cc(C)cc(C)c4)cc3)C2)cc1 (stereo not drawn) | 18µM* | i | nt | nt | 22µM*
CC1(c2noc(-c3ccccn3)n2)CCN(C(=O)CCCc2nc3ccccc3s2)CC1 | ? | 5% | ? | i | 40µM*
CN1C[C@@H](NS(=O)(=O)c2ccccc2)C[C@H]1c1nc(-c2ccc(F)cc2)no1 | ? | 3%[88.5 µM] | -22%[70.6 µM] | ? | 100µM*
C#CCNC(=O)C[C@@H]1c2nc(NC(=O)c3ccc(C(C)(C)C)cc3)sc2C[C@@H]2[C@](C)(CO)[C@H](O)CC[C@]21C | 32µM* | 2% | -9% | 35µM* | ?
O=C(NCc1ccccn1)c1nc2sccn2c1-c1cccc(C(F)(F)F)c1 | 32µM* | i | nt | nt | ?
COc1ccccc1NC(=O)COc1cccc(-c2nnc3n2CCCC3)c1 | -24% | i | 2% | i | -12%
O=C(c1ccccc1F)N1CCCC2(C1)NC(=O)N(Cc1cccc(Cl)c1)C2=O (stereo not drawn) | -6% | -4% | -28% | i | ?
O=c1c2nc(-c3ccc(O)c(F)c3)ccc2ncn1Cc1ccccn1 | 79µM* | -10%[88.5 µM] | 2%[70.6 µM] | i | -7%[172 µM]
Cn1ncc2c(C(=O)N3CCCCC3)cc(-c3ccccc3C(F)(F)F)nc21 | -38% | nt | nt | nt | ?
O=C(Nc1ccccc1)N1CCC2(CC1)SCC(=O)N2c1ccc(Cl)cc1 | ? | 1% | -4% | 22µM* | ?
O=C(NCc1ccc(F)cc1)c1ccc2oc(-c3ccncc3)nc2c1 | -19% | 0% | nt | nt | ?
Cc1nn(-c2ccc(F)cc2)c(Oc2ccccc2F)c1CCC(=O)NCc1ccco1 | 35µM* | 2% | -19% | i | ?
Cc1ccc(-c2cc(N3CCCN(C(=O)c4cccnc4)CC3)n[nH]2)cc1C | 0% | -4% | -2% | i | -18%
CC1=C[C@@H](CNC(=O)C(C)(C)C)[C@H](C(C)C)C[C@H]1Cc1nnc(-c2ccncc2)o1 | -20%[174 µM] | 0%[88.5 µM] | -29%[70.6 µM] | i | 79µM*
CC(C)CNC(=O)c1cc2n(n1)CC(c1ccc3c(c1)OCO3)OC2 (stereo not drawn) | 40µM* | i | -3% | i | 45µM*
CC(C)C[C@@H]1N[C@H](C(=O)NC2CCCC2)Cc2cn(Cc3nccn3C)c3cccc1c23 | 89µM* | -9%[88.5 µM] | -1%[70.6 µM] | i | 40µM*
CCN1c2cc(C(=O)Nc3ccc(OC)c(Cl)c3)ccc2C(=O)N2CCCCCC21 (stereo not drawn) | ? | i | -22% | i | 11µM*
COc1ccc(CN2Cc3cc(NC(=O)c4ccc(F)cc4F)ccc3OC(C)C2=O)c(OC)c1 (stereo not drawn) | ? | ? | -18% | i | 45µM*
